Assay results published in PubChem BioAssay (NCI).
This is part of a sample that, as a whole, favours compounds with a hit. Of some 83,000 tested, about 20% had one in any assay.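 Cells were grown in 96-well plates and exposed to the test compound at a single concentration for 48 hours; results are reported as percent growth, with values below 10 considered active.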 Active and inactive are the calls of the source.

Experiments:
Assay in all cases: NCI-60 one-dose screen, 48 h (100 = growth as untreated, 0 = no growth, -100 = all killed)
Details in all cases: 10 µM unless noted
T-47D breast = system: T-47D breast
MDA-MB-435 melanoma = system: MDA-MB-435 melanoma
SW-620 colon = system: SW-620 colon
MCF7 breast = system: MCF7 breast
HCT-116 colon = system: HCT-116 colon
HCC-2998 colon = system: HCC-2998 colon
KM12 colon = system: KM12 colon
BT-549 breast = system: BT-549 breast

Measured: growth

NN=C(c1ccc(Cl)cc1)c1ccc(Cl)cc1
inactive: T-47D breast 108% | MDA-MB-435 melanoma 97.1% | SW-620 colon 101% | MCF7 breast 99.6% | HCT-116 colon 98.4% | HCC-2998 colon 96% | KM12 colon 92.9%

Cc1cc2nc(-c3c(N)ncc(C#N)c3-c3ccc(Cl)cc3)[nH]c2cc1C
inactive: T-47D breast 68.8% | MDA-MB-435 melanoma 58% | SW-620 colon 76.6% | MCF7 breast 58.5% | HCT-116 colon 34.8% | HCC-2998 colon 65.4% | KM12 colon 52.9%

Cc1ccc2c(c1)Nc1ccc(C)cc1C2(C)C
inactive: T-47D breast 80.6% | MDA-MB-435 melanoma 98.3% | SW-620 colon 103% | MCF7 breast 86.9% | HCT-116 colon 89.3% | HCC-2998 colon 104% | KM12 colon 110%

Cc1[nH]n(C(=O)c2ccncc2)c(=O)c1N=Nc1ccc(S(=O)(=O)Nc2ccncn2)cc1
inactive: T-47D breast 113% | MDA-MB-435 melanoma 117% | SW-620 colon 108% | MCF7 breast 102% | HCT-116 colon 92.6% | HCC-2998 colon 113% | KM12 colon 109%

COC(=O)c1oc2c(C(C)=O)c(OCCN3CCCCC3)ccc2c1C
inactive: T-47D breast 129% | MDA-MB-435 melanoma 80.8% | SW-620 colon 103% | MCF7 breast 105% | HCT-116 colon 89.7% | HCC-2998 colon 113% | KM12 colon 102%

Cc1ccc[n+](CC(=O)c2cccc3ccccc23)c1
inactive: T-47D breast 91.9% | MDA-MB-435 melanoma 102% | SW-620 colon 106% | MCF7 breast 98.6% | HCT-116 colon 99.6% | HCC-2998 colon 104% | KM12 colon 103%

Cc1[nH]c2ccc(F)cc2c1CCNC(=O)C1CCN(C(=O)c2ccc(-c3ccccc3)cc2)CC1
inactive: MDA-MB-435 melanoma 56.8% | SW-620 colon 69.3% | MCF7 breast 16.5% | HCT-116 colon 32.5% | HCC-2998 colon 57% | KM12 colon 43.3%
active: T-47D breast -32.2%

CCOC(=O)c1cnc2c(OC)ccc(OC)c2c1Cl
inactive: T-47D breast 116% | MDA-MB-435 melanoma 104% | SW-620 colon 107% | MCF7 breast 108% | HCT-116 colon 108% | HCC-2998 colon 117% | KM12 colon 101%

C=CC(=O)NC(=O)Nc1ccccc1Cl
inactive: T-47D breast 65.8% | MDA-MB-435 melanoma 82.4% | SW-620 colon 53.6% | MCF7 breast 27.1% | HCT-116 colon 55.5% | HCC-2998 colon 110% | KM12 colon 96.4%

O=C(N/N=C/c1ccccc1O)c1ccccc1O
inactive: T-47D breast 25.7% | BT-549 breast 34% | SW-620 colon 41.4% | HCT-116 colon 26.7% | HCC-2998 colon 43% | KM12 colon 33.5%

COc1ccc(Cn2cc(COc3ccc4c5ccnc(C)c5n(CCCc5ccccc5)c4c3)nn2)cc1
inactive: T-47D breast 61.8% | MDA-MB-435 melanoma 63.2% | SW-620 colon 65.5% | MCF7 breast 47.7% | HCT-116 colon 51.5% | HCC-2998 colon 83% | KM12 colon 59.7%

CC/C(=C(\CC)c1ccc(OCCN(CC)CC)cc1)c1ccc(OCCN(CC)CC)cc1
active: SW-620 colon 9.59%
inactive: T-47D breast 12.3% | MDA-MB-435 melanoma 15.4% | MCF7 breast 30.1% | HCT-116 colon 16.7% | HCC-2998 colon 63.2% | KM12 colon 33.5%

COc1ccc(N)c(S)c1
inactive: T-47D breast 89.5% | MDA-MB-435 melanoma 106% | SW-620 colon 93.6% | MCF7 breast 94.4% | HCT-116 colon 92.5% | HCC-2998 colon 103% | KM12 colon 105%

Cn1c2ccccc2c2ssc(=S)c21
inactive: T-47D breast 87.3% | MDA-MB-435 melanoma 91.7% | SW-620 colon 105% | MCF7 breast 92.9% | HCT-116 colon 101% | HCC-2998 colon 101% | KM12 colon 99.7%

Cc1cc[n+](CCCC[n+]2ccc(C)cc2)cc1
inactive: T-47D breast 105% | MDA-MB-435 melanoma 102% | SW-620 colon 103% | MCF7 breast 96.3% | HCT-116 colon 100% | HCC-2998 colon 103% | KM12 colon 90.5%

COc1cc(/C=C2/Oc3cc4occc4c(OC)c3C2=O)ccc1OCC(=O)Nc1ccncc1
inactive: T-47D breast 108% | MDA-MB-435 melanoma 112% | SW-620 colon 103% | MCF7 breast 94.3% | HCT-116 colon 95.3% | HCC-2998 colon 110% | KM12 colon 97.1%
